About 4,300 (8.3%) of roughly 52,000 compounds were called active. Cut-off read from the data, not from the text of the source: active = survival mostly below about 52% (no sharp cut-off); inactive = mostly above about 56%. This excerpt belongs to a sample that is enriched for actives.

This test has as its system DeltatarO mutant. The test can be described thus: growth inhibition of S. aureus wild type versus tarO mutant, primary screen, teichoic acid synthesis inhibitors, RN4220, OD600 (AID 463173). As to conditions: OD600, 18 h, active compounds read low, screened at 18.75 µg/mL (by protocol).
As for `Cc1ccccc1NC(=O)NCCc1c[nH]c2ccccc12`, the survival is 47% (inactive).
`CCN(c1ccccc1)S(=O)(=O)c1nnc(NC(=O)c2ccco2)s1`: the survival is 39% (active).
As for `Cc1ccc(NC(=O)CSc2nc(=O)n(CCN3CCOCC3)c3c2CCC3)c(C)c1`, the figure is 73% (inactive); as for `Cc1ccc(C)c(N2CCN(Cc3nnc(-c4ccccc4)o3)CC2)c1`, 91% (inactive).
The value for `CCC(Sc1nncn2c1cc1occc12)C(=O)Nc1ccc(C)c(Cl)c1` (stereo unspecified) was 36% (active); that for `Cc1cc(C)n2c(Nc3ccccc3)c(-c3ccccc3)nc2n1` was 72% (inactive).
As for `Cc1cc(C)nc(SCC(=O)Oc2ccc3oc(=O)cc(C)c3c2)n1`, the figure is 95% (inactive).
`CN1C(=O)N(C)C2(CC1(C)C)CC(C)(C)N(C)C(=O)N2C`: the survival was 102% (inactive).
As for `COC(=O)c1ccccc1NC(=O)C1CCCN(c2ncnc3onc(C)c23)C1` (stereo unspecified), the figure is 80% (inactive); as for `CCn1c(=O)c2cc(C(=O)N3CCN(c4cccc(Cl)c4)CC3)sc2c2ccccc21`, 62% (inactive).
As for `CCCCS(=O)(=O)c1nc(-c2ccc(Br)cc2)cc(-c2ccccc2)c1C#N`, the figure is 119% (inactive); as for `Cc1ccc(C2=NN(CC(=O)NCCCN(CC(C)C)CC(C)C)C(=O)CC2)cc1`, 83% (inactive); as for `COc1ccc(N2CCN(c3ncnc4c3cnn4-c3ccc(C)c(Cl)c3)CC2)cc1`, 96% (inactive).
As to `COc1ccc(-c2csc3nc(-c4ccc(C)cc4)oc(=O)c23)cc1OC`, the survival is 63% (inactive).
The value for `O=C1CC(N2CCC(c3nc4ccccc4[nH]3)CC2)C(=O)N1` (stereo unspecified) was 84% (inactive); that for `O=C(c1ccccc1Cl)n1cc(Cl)cn1` was 95% (inactive); that for `CCOC(=O)c1cc(-c2ccccc2)n(-c2cccc(C(=O)Nc3ccc(F)c(F)c3)c2)c1C` was 87% (inactive).
As for `COc1ccc(OC)c(CNC(=O)C2CCN(S(=O)(=O)c3cn(C)cn3)CC2)c1`, the figure is 83% (inactive); as for `O=C(CSc1nc(Nc2ccc(F)c(F)c2)c2ccccc2n1)c1ccc(Cl)cc1`, 101% (inactive); as for `CCN(Cc1ccccc1)c1ncnc2c1nnn2C`, 57% (inactive).
Consider `O=C(Nc1ccccc1)c1ccc(Cl)c(S(=O)(=O)Nc2ccccc2)c1`, for which the survival is 43% (active).
Regarding `CN1C(=O)C2(c3ccccc31)N(c1ccccc1)C(=O)CS2(=O)=O` (stereo unspecified), the survival was 91% (inactive).
The value for `Cc1c(Cl)cccc1-c1ccc(C(=O)Nc2ccc(F)cc2)o1` was 1% (active); that for `CCOCCCNC(=O)C1CCN(c2nn3cc(-c4ccc(F)cc4)nc3s2)CC1` was 86% (inactive).
The value for `CC(C)(C)OC(=O)N1CCC(c2c(C(=O)NCc3ccc(F)cc3)cnn2-c2ccc(F)cc2)CC1` was -5% (active).
As for `CC1(c2ccc(Cl)cc2Cl)OCC(Cn2cncn2)O1` (stereo unspecified), the figure is 83% (inactive).

Values taken from PubChem BioAssay AID463173 (ICCB-Longwood Screening Facility, Harvard Medical School, 2010).
